Measured values as given in PubChem BioAssay (Tox21).
Inconclusive results are not listed. Calls of active or inactive are those of the source. Unless noted, the call rests on the fitted dose curve; in most records, active means well fitted curve in the direction sought with a large enough effect in the repeat runs; inconclusive means weak or mixed curves; inactive means no such curve, though single readings can be large; an effect the other way counts as inactive or inconclusive.

What was measured:
[1] = qHTS assay for small molecules that induce genotoxicity in human embryonic kidney cells expressing luciferase-tagged ATAD5 (AID 651632); further: nearly all actives have a fitted effect of over 15% in size
Outline: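 Reporter cells (HEK293T) express luciferase-tagged ATAD5, a protein that accumulates after DNA damage. Treat 16 hr at 37C/5% CO2, add Amplite, wait 30 min at RT, and read luminescence.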

[2] = qHTS assay for small molecule agonists of the p53 signaling pathway - cell viability (AID 651633; calls by dose curve;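 further: p53RE-bla HCT reporter cells with a stable beta-lactamase p53 reporter; series mostly up to about 83 µM; nearly all actives have a fitted effect of over 30% in size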)
Outline: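 p53RE-bla cells were treated with compound for 16 hours at 37 C. Cytotoxicity was then measured as CellTiter-Glo luminescence after 30 min at room temperature.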

[3] = qHTS assay for small molecules that induce genotoxicity in human embryonic kidney cells expressing luciferase-tagged ATAD5 - cell viability (AID 651634; calls by dose curve; further: nearly all actives have a fitted effect of over 25% in size)
Outline: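 Seeding of 2,000 HEK293T ATAD5-luciferase cells per well preceded pin-tool compound transfer. Plates sat 15.5 hr at 37C under 5% CO2, then fluorescence was read after 30 min with CellTiter-Fluor.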

[4] = qHTS assay for small molecule disruptors of the mitochondrial membrane potential - cell viability (AID 720634; calls by dose curve;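 further: human HepG2 liver cancer cells; series mostly up to about 83 µM; nearly all actives have a fitted effect of over 20% in size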)
Outline: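 Measuring cytotoxicity alongside mitochondrial potential, the screen quantified ATP by luminescence in HepG2 cells after 1 hr compound incubation and a 30 min room-temperature CellTiter-Glo step.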

[5] = qHTS assay for small molecule disruptors of the mitochondrial membrane potential (AID 720635)
Outline: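 HepG2 cells exposed to compound 1 hr at 37C, then Mito-MPS dye 30 min. Ratio read of aggregate (540/590 nm) versus monomer (490/535 nm) fluorescence.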

[6] = qHTS assay to test for compound auto fluorescence at 590 nm (red) in HepG2 cells (AID 720674)
Outline: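 Seeding: 2,000 HepG2 cells/well, MEM/10% FBS, overnight 37 C. Dosing: compound vs DMSO. Incubation: 1 hr, 37 C, 5% CO2. Read: fluorescence 540 ex/590 em, Rose Bengal sodium as red reference.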

[7] = qHTS assay to test for compound auto fluorescence at 535 nm (green) in HepG2 cells (AID 720675)
[8] = qHTS assay to test for compound auto fluorescence at 460 nm (blue) in HEK293 cells (AID 720678)
Outline: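 Blue read-out at excitation 405 nm and emission 460 nm follows overnight compound exposure of HEK293 cells at 37C in 5% CO2. Activity is given as auto fluorescence equivalency to triamterene.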

[9] = qHTS assay to test for compound auto fluorescence at 590 nm (red) in HEK293 cells (AID 720679)
Outline: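 Red channel, Ex/Em 540/590nm; signal expressed as equivalency to Rose Bengal sodium. HEK293, 2,000 cells/well, 10% dialyzed FBS; 23 nL compound pinned after 4-5 hr attachment; overnight 37C/5% CO2 before reading.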

[10] = qHTS assay to test for compound auto fluorescence at 535 nm (green) in HEK293 cells (AID 720680)
[11] = qHTS assay to test for compound auto fluorescence at 460 nm (blue) in HEK293 cell free culture (AID 720681)
Outline: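 Compounds were added to cell-free DMEM with 10% FBS and fluorescence read directly. The blue channel used 405 nm excitation and 460 nm emission, with triamterene as the reference fluorophore.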

[12] = qHTS assay to test for compound auto fluorescence at 535 nm (green) in HEK293 cell free culture (AID 720682)
Outline: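 Read-out: 485/535 nm fluorescence intensity, calibrated against fluorescein. Medium only (DMEM + 10% FBS, no cells); test compound or DMSO vehicle added by pintool before plate reading.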

[13] = qHTS assay to test for compound auto fluorescence at 590 nm (red) in HEK293 cell free culture (AID 720683)
Outline: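 Cell-free wells of DMEM with 10% FBS received compound, and intrinsic fluorescence was read at excitation/emission 540/590 nm. Values expressed as equivalence to Rose Bengal sodium.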

[14] = qHTS assay to test for compound auto fluorescence at 590 nm (red) in HepG2 cell free culture (AID 720684)
Outline: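 Compound was pinned into wells holding MEM with 10% FBS and no cells, and red fluorescence was read at Ex/Em 540/590 nm. Signal is expressed as auto fluorescence equivalency relative to Rose Bengal sodium.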

[15] = qHTS assay to test for compound auto fluorescence at 460 nm (blue) in HepG2 cell free culture (AID 720685)
Outline: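 Compound (23 nL) or DMSO pinned into cell-free MEM with 10% FBS; blue fluorescence read at 405/460 nm excitation/emission, expressed as auto-fluorescence equivalency to triamterene.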

[16] = qHTS assay to test for compound auto fluorescence at 535 nm (green) in HepG2 cell free culture (AID 720686)
[17] = qHTS assay to test for compound auto fluorescence at 460 nm (blue) in HepG2 cells (AID 720687)
Outline: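 HepG2 cells in MEM with 10% FBS, attached overnight at 37 C, were exposed to compound or DMSO for 1 hr at 37 C, 5% CO2. Blue fluorescence was read at 405/460 nm, with triamterene as reference fluorophore.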

[18] = qHTS assay to identify small molecule antagonists of the glucocorticoid receptor (GR) signaling pathway - cell viability counter screen (AID 720693); further: nearly all actives have a fitted effect of over 55% in size
[19] = target: Glucocorticoid receptor (Homo sapiens) (UniProt P04150); experiment: qHTS assay to identify small molecule agonists of the glucocorticoid receptor (GR) signaling pathway (AID 720691; active means well fitted activation curve with a large enough effect in the signal ratio in the repeat runs, not every such curve was filed as active; the % refers to the signal ratio)
Glucocorticoid receptor (Homo sapiens), sequence (P04150 whole entry, looked up): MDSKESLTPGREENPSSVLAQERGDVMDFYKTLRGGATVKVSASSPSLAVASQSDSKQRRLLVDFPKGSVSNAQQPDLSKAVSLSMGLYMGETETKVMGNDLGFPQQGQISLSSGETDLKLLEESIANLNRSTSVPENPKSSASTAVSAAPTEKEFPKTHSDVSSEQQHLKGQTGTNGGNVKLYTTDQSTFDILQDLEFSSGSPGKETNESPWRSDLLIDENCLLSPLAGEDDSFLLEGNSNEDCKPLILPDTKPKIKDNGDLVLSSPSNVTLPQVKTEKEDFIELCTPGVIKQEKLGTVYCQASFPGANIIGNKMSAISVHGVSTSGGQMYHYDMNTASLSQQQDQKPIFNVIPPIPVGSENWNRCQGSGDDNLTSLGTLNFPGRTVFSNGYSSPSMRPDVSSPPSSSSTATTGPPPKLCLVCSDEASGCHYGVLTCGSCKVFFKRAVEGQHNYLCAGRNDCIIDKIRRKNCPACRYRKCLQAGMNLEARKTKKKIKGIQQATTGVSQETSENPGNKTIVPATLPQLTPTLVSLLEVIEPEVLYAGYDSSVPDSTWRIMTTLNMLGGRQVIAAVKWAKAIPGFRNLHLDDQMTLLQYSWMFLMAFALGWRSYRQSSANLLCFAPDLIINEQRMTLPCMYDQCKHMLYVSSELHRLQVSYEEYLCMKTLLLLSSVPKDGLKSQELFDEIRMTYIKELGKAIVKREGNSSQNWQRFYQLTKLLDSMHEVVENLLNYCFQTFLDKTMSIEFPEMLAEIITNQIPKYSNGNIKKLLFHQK
Outline: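 Reporter read-out: fluorescence intensity following 2 h room-temperature LiveBLAzer B/G FRET substrate loading. Prior step: GR-bla HeLa cells held 4 h, then treated 18 h at 37 C.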

Measured: Potency

CC[n+]1ccccc1
inactive: [1] | [2] | [3] | [4] | [5] | [6] | [7] | [8] | [9] | [10] | [11] | [12] | [13] | [14] | [15] | [16] | [17] | [18]

CCCCCCCCCCCC(=O)O
inactive: [1] | [2] | [3] | [4] | [5] | [6] | [7] | [8] | [9] | [10] | [11] | [12] | [13] | [14] | [15] | [16] | [17] | [18]

CCC[N+]1(C)CCCC1
inactive: [1] | [2] | [3] | [4] | [5] | [6] | [7] | [8] | [9] | [10] | [11] | [12] | [13] | [14] | [15] | [16] | [17] | [18]

CCCn1cc[n+](C)c1
inactive: [1] | [3] | [4] | [5] | [6] | [7] | [8] | [9] | [10] | [11] | [12] | [13] | [14] | [15] | [16] | [17] | [19] | [18]

CCn1cc[n+](C)c1C
inactive: [1] | [2] | [3] | [4] | [5] | [6] | [7] | [8] | [9] | [10] | [11] | [12] | [13] | [14] | [15] | [16] | [17] | [18]
